Compounds with a hit are over-represented: about 21% of the library has one in this group of screens.
IL1B secr inh = qHTS for Inhibitors of Inflammasome Signaling: IL-1-beta AlphaLISA Primary Screen; 4.7% of 360,000 active; AID 743279, 2014; activity change, % at 57.5 µM; THP-1 LPS/ATP IL-1B secretion, AlphaLISA, 16 h; hits give low values; in the data active means activity change below about -50%; inconclusive means mostly about -30% to -49%
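Secreted IL-1B measured by AlphaLISA bead assay after 16 h compound exposure of THP-1 cells; compounds (final up to 57.5 uM) added 1 h before LPS (250 ng/mL) and ATP (1.25 mM) stimulation; lower signal means less secretion.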
RORg inh = qHTS for inhibitors of ROR gamma transcriptional activity; Nuclear receptor ROR-gamma (Mus musculus), P51450; Drosophila S2 Gal4-RORgamma UAS-luciferase reporter, 20 h; Potency, µM (top dose mostly 53.6 µM), without a hit: top-dose activity change, negative = inhibition, most hits filed as inhibitors; 5.4% of 310,000 active; AID 2551, 2010; further: potency means the concentration at half of the fitted maximal effect; nearly all actives have a fitted effect of over 60% in size
Target sequence (P51450 whole entry, looked up, the tested form may be a part): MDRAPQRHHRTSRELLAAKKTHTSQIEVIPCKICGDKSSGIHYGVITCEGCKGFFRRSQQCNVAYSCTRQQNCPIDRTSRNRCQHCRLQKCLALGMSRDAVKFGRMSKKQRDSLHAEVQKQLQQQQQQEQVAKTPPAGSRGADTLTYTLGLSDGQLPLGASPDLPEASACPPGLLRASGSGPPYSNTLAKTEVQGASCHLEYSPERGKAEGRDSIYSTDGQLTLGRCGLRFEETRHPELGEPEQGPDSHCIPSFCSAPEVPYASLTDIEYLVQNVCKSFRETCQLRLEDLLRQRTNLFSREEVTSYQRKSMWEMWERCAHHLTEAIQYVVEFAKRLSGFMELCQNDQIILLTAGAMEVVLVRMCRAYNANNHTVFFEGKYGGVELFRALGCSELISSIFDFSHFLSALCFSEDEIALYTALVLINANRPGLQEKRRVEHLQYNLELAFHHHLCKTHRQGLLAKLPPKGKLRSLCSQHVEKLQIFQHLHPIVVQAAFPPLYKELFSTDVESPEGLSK
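Luciferase reporter read in Schneider cells carrying Gal4-RORγ (mouse) and UAS-Photinus luciferase; cells given compound 1 h before 700 uM copper sulfate induction, then incubated 20 h at ambient temperature.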
ELG1 repair inh = qHTS screen for small molecules that inhibit ELG1-dependent DNA repair in human embryonic kidney (HEK293T) cells expressing luciferase-tagged ELG1. HEK293T ELG1-luciferase reporter, luminescence, 16 h; DNA damage induced by 5-fluorouridine. 2.3% of 330,000 active. Potency, µM (highest dose often 46.1 µM), without a hit: at the highest dose activity change, negative = inhibition, most hits filed as inhibitors; further: potency means the concentration at half of the fitted maximal effect; nearly all actives have a fitted effect of over 55% in size
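Reporter activity after DNA damage by 5-fluorouridine is monitored. Compound-treated cells incubate 16 hr at 37 °C, then ONE-Glo is added for 30 min before luminescence reading.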
DT40 TDP1 CPT = qHTS for Inhibitors of human tyrosyl-DNA phosphodiesterase 1 (TDP1): qHTS in cells in presence of CPT | chicken DT40 Tdp1-/-;hTDP1 cells + 20 nM CPT, ATP luminescence, 48 h | Potency, µM (highest dose often 46.2 µM), for the others: top-dose activity change, negative = growth inhibition, usual class: inhibitors | 12% of 420,000 active | AID 686979, 2013; further: potency means the concentration at half of the fitted maximal effect; nearly all actives have a fitted effect of over 55% in size
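Cell growth measured by CellTiter-Glo luminescence after a minimum 48 h, 37 C compound exposure with 20 nM CPT in Tdp1-knockout DT40 cells stably expressing hTDP1, seeded 400/well; qHTS titration format.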
Gal4-VP16 FLuc = VP16 counterscreen qHTS for inhibitors of ROR gamma transcriptional activity. Potency, µM (top dose mostly 53.6 µM), for the others: at the top dose activity, negative = inhibition, hits mostly inhibitors. 3.5% of 310,000 active. AID 2546, 2010. Drosophila S2 Gal4-VP16 UAS-luciferase, luminescence, 20 h;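 further: Gal4-VP16 expression switched on by copper sulfate through the metallothionein promoter; potency means the concentration at half of the fitted maximal effect; nearly all actives have a fitted effect of over 50% in size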
TDP1 cell noCPT = qHTS for Inhibitors of human tyrosyl-DNA phosphodiesterase 1 (TDP1): qHTS in cells in absence of CPT. DT40 Tdp1-/- hTDP1 cells, no CPT, ATP luminescence, 48 h. Potency, µM (titrated, usually from 46.2 µM), without a hit: at the highest dose activity change, negative = growth inhibition, hits mostly inhibitors. 15% of 420,000 active; further: potency means the concentration at half of the fitted maximal effect; nearly all actives have a fitted effect of over 55% in size
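Camptothecin absent (DMSO only). Human TDP1-complemented DT40 knockout cells, 400 cells/well, 37 °C for minimum 48 hr; ATP measured via CellTiter-Glo, 30 min dark incubation, luminescence.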
* marks the source's active call; other numbers are inactive results; ? = inconclusive; . = no result given; [ ] = remark or other dose. Unless noted, the call rests on the fitted dose curve; in most records, active means well fitted curve in the direction sought with a large enough effect; inconclusive means small, poorly fitted or top-dose-only effect, or another doubt; inactive means no such curve, though single readings can be large; an effect the other way counts as inactive or inconclusive. On the % scale 0 is the no-effect control and ±100 the full control effect.

SMILES | IL1B secr inh | RORg inh | ELG1 repair inh | DT40 TDP1 CPT | Gal4-VP16 FLuc | TDP1 cell noCPT
Cc1c(NC(=O)c2cc3c(s2)-c2ccccc2OC3)cccc1[N+](=O)[O-] | -73* | 39% | 23µM* | ? | -2% | 18µM*
CC(C)c1ccc(NCCC(=O)c2cccs2)cc1 | -26 | -5% | ? | 5.2µM* | ? | 5.2µM*
COc1ccccc1NC(=O)CCN1C(=O)C2CC=CCC2C1=O (stereo not drawn) | -7 | -4% | 0% | -2% | 6% | 3%
COc1ccc(-c2noc(N3CCC(C(=O)Nc4cccc(OC)c4)CC3)n2)cc1 | 1 | -13% | ? | 18µM* | -25% | ?
CC12CCC(=O)N1C(C(=O)Oc1cccc(F)c1)CS2 (stereo not drawn) | 10 | . | . | -5% | . | -2%
CCNc1nc2c(c(=O)n(C)c(=O)n2C)n1Cc1ccc(Cl)cc1 | 17 | ? | -18% | 3.7µM* | 4.5µM* | 6.5µM*
COc1cccc(C(=O)N2N=C(c3ccccn3)CC2(O)C(F)(F)F)c1 (stereo not drawn) | 123 | 2µM* | -3% | 21µM* | 5µM* | 4.6µM*
Cc1ccc(S(=O)(=O)N2CCOCC2)cc1NC(=O)CN1CCC(Cc2ccccc2)CC1 | -23 | -25% | ? | ? | -28% | 8.2µM*
COc1ccc(C)cc1NC(=S)NC12CN3CN(CN(C3)C1)C2 | . | -4% | -9% | . | -3% | .
S=C(NCc1ccccc1)Nc1ccc(Oc2ccccc2)cc1 | -1 | 13µM* | -20% | -15% | 14µM* | ?
COc1cccc(-c2cc3c(c(OC)c2)OCCN(S(=O)(=O)c2ccccc2OC(F)(F)F)C3)n1 | . | . | . | 3%[9.04 µM] | . | -6%
COc1ccc(Cl)cc1NC(=O)CN(C)C(=O)c1ccc(-n2nc(C)cc2C)cc1 | -26 | . | ? | 18µM* | . | 15µM*
CC1(c2nnc(-c3ccccc3)o2)CC(c2ccc(Cl)cc2)=NO1 (stereo not drawn) | 2 | 15% | ? | -11% | -2% | -28%
COc1cccc(-c2c(C(=O)N/N=C/c3ccoc3)nnn2-c2nonc2N)c1 | 8 | 13µM* | 10% | 3% | ? | 2%
COc1ccc(-c2ccc(C(=O)N3CCN(C)CC3)c3occc23)c(C)c1 | 6 | . | . | 15µM* | . | 6.5µM*
O=C1C2CC=CCC2C(=O)N1c1ccc(NCCc2ccccc2)c([N+](=O)[O-])c1 (stereo not drawn) | 18 | ? | ? | ? | -24% | 23µM*
C[C@@H]1C[C@H](OC(=O)c2ccccc2O)CC(C)(C)C1 | . | 14%[16.9 µM] | . | . | 7%[17 µM] | .
N#Cc1c(-c2ccco2)c2c([nH]c1=S)CCCC2 | 0 | 9% | -6% | 0% | -1% | 2%
O=C(C1CC(=O)N(c2ccc3c(c2)OCCO3)C1)N1CCN(S(=O)(=O)c2cccc(F)c2)CC1 (stereo not drawn) | 8 | . | . | -12% | . | ?
O=C(c1csnn1)N1CCC2(CCCN(c3ccc(-c4ccccc4)cc3)C2)CC1 | . | 14% | . | ? | 12% | ?
Cc1oc2c(C)c3oc(=O)c(CC(=O)N4CCCCC4)c(C)c3cc2c1C | . | . | . | 21µM* | . | 21µM*
C=C(C)CNC(=S)Nc1sc2c(c1C(=O)OCC)CC(C)(C)OC2 | 20 | 1.4µM* | -9% | 23µM* | 1.4µM* | 16µM*
CCN(CC)CCn1c(-c2ccccc2)nc2c(NCCOC)nc(C)nc21 | . | -22% | . | . | -4% | .
C=C1C(=O)O[C@@H]2[C@@H]1CC/C(C)=C\CC[C@@]1(C)O[C@H]21 | . | 3.2µM* | . | . | 3.5µM* | .
COc1ccc(-n2c(N)c(C(=O)NCc3ccco3)c3nc4ccccc4nc32)c(OC)c1 | -18 | -32% | -25% | 23µM* | -7% | ?
SMILES | IL1B secr inh | RORg inh | ELG1 repair inh | DT40 TDP1 CPT | Gal4-VP16 FLuc | TDP1 cell noCPT
CC(C)NC(=S)N=Nc1c(O)[nH]c2ccc([N+](=O)[O-])cc12 | 32 | -7% | -19% | ? | 1% | ?
CCCc1nnc(N2C(=O)c3oc4ccc(F)cc4c(=O)c3C2c2ccc(C(=O)OC)cc2)s1 (stereo not drawn) | . | . | . | -9% | . | -15%
C=CCNC(=S)N/N=C(\C)c1ccc(-n2ccnc2)cc1 | ? | 3.2µM* | -10% | -23% | 7.1µM* | -17%
Cc1c(C(=O)N(C)C)sc2c1c(=O)n(-c1ccc(F)cc1)c(=O)n2Cc1ccccc1C#N | . | . | . | -24% | . | -1%
COc1ccc2c(c1)C(=O)N1[C@H]3c4cc(Br)ccc4OC[C@@H]3[C@H](c3ccccc3)[C@]1(C)C(=O)N2 | -18 | . | ? | ? | . | ?
O=C(Nc1ncccc1O)c1cccc(S(=O)(=O)N2CCN(c3ccc(F)cc3)CC2)c1 | 4 | . | -16% | ? | . | ?
CC(NC(=S)Nc1c(Cl)cccc1OC(F)F)C(C)(C)C (stereo not drawn) | 4 | 13µM* | 1% | -6% | 11µM* | 3%
CCOC(=O)c1ccc(N(C(=O)c2ccccc2)c2ccccc2)cc1 | . | . | . | -10% | . | ?
CCCCCCCN1C(N(C)C)=NC[C@@H]1Cc1ccccc1 | ? | . | 0% | 12µM* | . | 9.2µM*
COCCN(Cc1ccc(F)cc1)C(=O)c1cc2ccccc2oc1=O | 10 | -1% | -1% | -24% | 23% | -9%
CC(C)(C)c1ccc(OCC(=O)Nc2ccc(-c3nc4cccnc4o3)cc2)cc1 | -16 | -21% | . | ? | 10% | 9.2µM*
O=C(Nc1cccc(C(F)(F)F)c1)c1ccc2snnc2c1 | . | . | . | -24% | . | 4%
O=C(CN1C(=O)C(c2ccccc2)Oc2cccnc21)NCc1ccccc1F (stereo not drawn) | -12 | 13% | 0% | 21µM* | -6% | ?
Cn1c(C(O)c2ccc3c(c2)OCO3)nc2ccccc21 (stereo not drawn) | 13 | 4% | -5% | 16µM* | 0% | ?
CN1C(=O)/C(=C/c2ccccc2Cl)Sc2ccc(C(=O)NCc3cccnc3)cc21 | -69* | 37% | ? | ? | -10% | ?
Cc1ccc2nc3c(cc(C(N)=S)c(=N)n3CCCOC(C)C)c(=O)n2c1 | -9 | 3% | ? | 16µM* | -18% | 16µM*

High-throughput results from PubChem BioAssay.
